This is an account of results in PubChem BioAssay AID1778 (Sanford-Burnham Center for Chemical Genomics, 2009).

Out of some 290,000 compounds screened, about 260 (0.09%) were called active. Rule as the data show it: active = inhibition above about 50%; inactive = the rest. Only a selection was taken, and actives are over-represented in it overall. Entries with a potency or affinity are not part of this list.

In this assay the target is Kappa-type opioid receptor (Homo sapiens) (UniProt P41145). The assay is described as follows: KOR antagonists, beta-arrestin recruitment, cell-based, luminescence, uHTS (AID 1778). The conditions noted are these: antagonist mode, hits give high values; at 10 µM unless noted.
Kappa-type opioid receptor (Homo sapiens), sequence (P41145 whole entry, looked up): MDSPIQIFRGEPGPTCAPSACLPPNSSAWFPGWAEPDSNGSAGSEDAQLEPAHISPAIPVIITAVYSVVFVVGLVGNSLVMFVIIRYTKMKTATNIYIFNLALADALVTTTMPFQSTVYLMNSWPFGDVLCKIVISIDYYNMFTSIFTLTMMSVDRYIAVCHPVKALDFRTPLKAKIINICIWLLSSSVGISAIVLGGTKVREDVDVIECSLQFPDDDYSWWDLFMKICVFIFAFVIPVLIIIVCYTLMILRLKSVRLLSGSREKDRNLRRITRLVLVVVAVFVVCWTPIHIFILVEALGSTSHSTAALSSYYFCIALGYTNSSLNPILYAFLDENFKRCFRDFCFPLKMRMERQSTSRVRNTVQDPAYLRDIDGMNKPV
With `CN1CCC(N(C)S(=O)(=O)c2ccc(F)cc2F)CC1`, the inhibition (commonly the drop in the measured response relative to a control, in per cent) was -33.5% (inactive). In the case of `O=C(N/N=C/c1cc(Br)cc([N+](=O)[O-])c1O)c1ccc(NC(=O)c2ccc(F)cc2)cc1`, the inhibition is -22.2% (inactive). On to `O=C(CNC(=O)c1ccco1)OCC(=O)c1ccc(Br)cc1`, for which the inhibition is -35% (inactive).

As for `Cc1ccc(Nc2nc3c(c(=O)[nH]2)CCCC3)cc1`, the inhibition is -0.9% (inactive). The figure for `CCOC(=O)c1c(N)sc(C(O)(C(F)(F)F)C(F)(F)F)c1-c1ccc(F)cc1` is -27.6% (inactive); for `Cc1ccc(NC(=S)NCCN2CCOCC2)cc1C` it is 16.7% (inactive); for `O=C(O)c1ccc(Nc2cc(Cl)c3nonc3c2[N+](=O)[O-])cc1` it is 27.4% (inactive). The result for `Fc1ccc2[nH]c3c(c2c1)CN(C(=S)NCc1ccccc1)CC3` reads -9.6% (inactive); that for `O=[N+]([O-])c1ccccc1S(=O)(=O)Nc1ncccn1`, -24.4% (inactive). `CCOC(=O)c1c(C)[nH]c(C)c1C(=O)CSc1nc2ccccc2c(=O)n1-c1ccc(Cl)cc1`: the inhibition was -15.4% (inactive). The figure for `COc1ccc(NC(=O)/C(Cl)=C(/Cl)S(=O)Cc2ccc(Cl)cc2)cn1` (stereo unspecified) is 48.8% (inactive); for `CN(C)C(=O)c1c2c(nc3ccccc13)-c1ccccc1CC2` it is 7.9% (inactive). `COc1ccc(N(CC(=O)Nc2ccc(S(=O)(=O)N3CCOCC3)cc2)S(=O)(=O)c2ccc(F)cc2)cc1`: the inhibition is 28.3% (inactive).

Regarding `CCC(=O)Nc1ccc(NC(=O)c2cccc3ccccc23)cc1`, the inhibition is -36.8% [at 20 µM] (inactive). The figure for `CC(=O)OCCCNc1cc(Sc2nc3ccccc3s2)c2nonc2c1[N+](=O)[O-]` is -22.9% (inactive); for `N#Cc1c(C(F)(F)F)cc(-c2ccc(Cl)c(Cl)c2)nc1SCCN1CCOCC1` it is -29.4% (inactive).

Regarding `O=C(CN1C(=O)S/C(=C\c2ccc(F)cc2)C1=O)NCCCn1ccnc1`, the inhibition was 1.3% (inactive). The figure for `NS(=O)(=O)c1ccc(CCNC(=O)CSc2nc3ccsc3c(=O)n2CCCCC(=O)O)cc1` is 3% (inactive); for `CC(=O)N1CCc2cc(S(=O)(=O)NC(Cc3ccccc3)C(=O)NCCN3CCCCC3C)ccc21` (stereo unspecified) it is 15% (inactive); for `Cc1cc(OCC(=O)Nc2ccc(S(=O)(=O)N3CCN(C)CC3)cc2)ccc1Cl` it is -13.3% (inactive). In the case of `O=C(Nc1nnc(-c2ccc3c(c2)OCCO3)o1)c1ccc(Cc2ccccc2)cc1`, the inhibition is 51.8% (active). The result for `C=CCn1c(O)c(N=NC(=S)Nc2ccc(OC)cc2)c2ccccc21` reads 44.9% (inactive).

As to `COC(=O)c1cc(C(=O)NCC2CCCCC2)cc([N+](=O)[O-])c1`, the inhibition was 7.5% (inactive). On to `CCC(=O)OCCNc1cc(SCCC(=O)OC)c2nonc2c1[N+](=O)[O-]`, for which the inhibition is 5.5% (inactive). The figure for `COC(=O)c1c(NC(=O)/C=C/C(=O)O)sc(Cc2ccccc2)c1C` is 14.3% (inactive). The figure for `COc1ccccc1NC(=O)CN1CC(=O)Nc2ccccc21` is 0% (inactive); for `Cc1ccc2oc(Nc3nc(C)c(C)c(C)n3)nc2c1` it is 6.8% (inactive); for `Cc1ccc(Cc2cnc(NC(=O)c3cccs3)s2)cc1` it is -17.2% (inactive). The figure for `Cc1ccc(C)n1-n1c(C)nc2scc(-c3ccccc3)c2c1=O` is -3.4% (inactive); for `CN1/C(=C\C=C2/SC(=S)N(CC(=O)O)C2=O)C(C)(C)c2ccccc21` it is 77.1% [at 20 µM] (active). Take `Cn1c(CNC(=O)c2ccccc2F)nnc1SCC(=O)NCc1ccccc1`: the inhibition is -10.1% (inactive). The result for `C/C(=N\NC(N)=S)c1ccccc1` reads 11.9% (inactive); that for `O=C1C(Cl)=C(Nc2ccc3cn[nH]c3c2)C(=O)c2ccccc21`, 76.4% (active); that for `CCOc1ccc2nc(NC(=O)c3cnc(C)cn3)sc2c1`, 54.4% (inactive). On to `COc1ccc(N2CCN(CCCNC(=O)C(=O)c3c(C)[nH]c4ccccc34)CC2)cc1`, for which the inhibition was 15.4% (inactive).

For the compound `O=C(NCC1CCCO1)C(c1ccc(F)cc1)N(Cc1ccc2c(c1)OCO2)C(=O)c1ccc(CN2CCOCC2)o1` (stereo unspecified), the inhibition was -17.9% [at 20 µM] (inactive).

In the case of `COc1cccc(N2C(=O)C3C(C2=O)C3(c2ccccc2)c2ccccc2)c1` (stereo unspecified), the inhibition is -3.2% (inactive). The figure for `Cc1cccnc1Nc1nc(-c2ccccc2)cs1` is 1.5% (inactive); for `CC(=O)Nc1ccc(S(=O)(=O)NC2(C(F)(F)F)C(=O)Nc3c2c(=O)[nH]c(=O)n3Cc2ccco2)cc1` (stereo unspecified) it is 16.3% (inactive); for `COc1ccc(/C=C(/C(=O)c2cccs2)N2C=CC=CC2=C(C#N)C#N)cc1` it is -7.8% (inactive).

Take `COc1ccc(-c2c(C)[nH]n3c(=O)c(Cc4ccccc4)c(C)nc23)cc1`: the inhibition is -5.1% (inactive). For the compound `CNC(=O)COC(=O)c1ccccc1C(=O)c1ccc(Cl)c([N+](=O)[O-])c1`, the inhibition was -7.4% (inactive). Turning to `Cc1sc2nc(-c3ccccn3)[nH]c(=O)c2c1-c1ccccc1`, the inhibition is 49.2% (inactive). The figure for `CC1(C)CC(=O)CC(=Nc2ccc3[nH]c(=O)[nH]c3c2)C1` is 17.9% (inactive). The result for `COc1ccc(-c2cc(C(=O)N/N=C/c3cccnc3)c3cc(C)cc(C)c3n2)cc1` reads 1.8% (inactive); that for `C/C(=N\NC(=O)c1ccc2c(c1)OCO2)c1cccnc1`, 14.6% (inactive). The result for `COc1ccccc1N1CCN(CC(=O)c2c(C)[nH]c3ccccc23)CC1` reads -0.2% (inactive); that for `COc1cc(C=O)ccc1OCCSc1ccc(Cl)cc1`, 16.4% (inactive); that for `C/C(=N\NC(=O)c1ccccn1)C12CC3CC(CC(C3)C1)C2`, -17.6% (inactive). As to `COc1ccc(C)cc1N(C(=O)c1ccco1)C(C(=O)NC1CCCC1)c1ccc(N2CCOCC2)cc1` (stereo unspecified), the inhibition was 5.8% (inactive). The result for `Cc1c(C(C)(C)C)s/c(=N/S(=O)(=O)c2ccccc2)n1C` reads 1.7% (inactive).

In the case of `O=C1/C(=C/c2ccc(O)c(O)c2)SC(=S)N1Nc1ccccc1`, the inhibition was 35.5% (inactive). For the compound `CCN1CCN(CCC(=O)Nc2ccc(C)cc2)CC1`, the inhibition was -48.9% [at 20 µM] (inactive).

As for `O=C(Nc1cccc([N+](=O)[O-])c1)c1ccccc1`, the inhibition was 2.6% (inactive). The result for `Cc1ccc(NC(=O)C2CCN(S(=O)(=O)c3ccc4c(c3)NC(=O)C(C)S4)CC2)c(C)c1` (stereo unspecified) reads 11.1% (inactive); that for `Cn1c(CNC(=O)c2ccco2)nnc1SCC(=O)c1ccccc1`, 0.9% (inactive). Regarding `CCC1CCCCN1CCCNC(=O)c1csc2c1CCCCC2` (stereo unspecified), the inhibition is -8.9% (inactive). The result for `N#CCCN(NC1=NS(=O)(=O)c2ccccc21)C(=O)c1ccccc1Br` reads 8.1% (inactive); that for `COc1cc(OC)cc(C(=O)NCC(=O)OCc2cc(=O)oc3cc(OC)ccc23)c1`, 9.7% (inactive); that for `CCOc1cc(/C=C2\SC(=N)N(c3nccs3)C2=O)ccc1OCCN1CCOCC1`, -3.5% (inactive). The figure for `C/C(=N\Nc1nc2ccccc2[nH]1)c1ccc(Cl)s1` is 20.9% (inactive).
